The sample as a whole holds a higher share of hits than the screen did.
ROS inducer: cancer cell ROS induction; U2OS ROS induction, H2DCF-DA fluorescence; ROS induction (% of piperlongumine), % at 10 µM; hit rate 2% among 46,000; AID 624156; in the data active = ROS induction above about 79%, passing the limit was not always enough; inconclusive = no clear call, values can overlap the other calls;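 also: 0% = DMSO vehicle median and 100% = reference compound median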
PD-1 reversal: reversal of PD-1 mediated T-cell inhibition | activation, % (test concentration not listed) | 29,000 tested, under 10 active | primary human CD4 T cells, PD-L1 beads, CellTiter-Glo 96 h; call rule not given here;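 also: 0% = median vehicle wells and 100% = positive control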
NOMO-1 viab: STK33 inhibitor candidate reducing NOMO-1 cell viability; NOMO-1 AML viability, CellTiter-Glo luminescence, 72 h; inhibition, % (test concentration not listed); hit rate 7.5% among 37,000; AID 2330; in the data active = inhibition above about 80%; inconclusive = no clear call, values can overlap the other calls
Active calls of the source: *; ? = inconclusive; / = no result shown.

SMILES	ROS inducer	PD-1 reversal	NOMO-1 viab
Cc1cc(Br)c(S(=O)(=O)C(C)(C)C)c(Br)c1	-12.8	/	/
COc1ccc([Si](C)(C)[C@@H]2[C@@H](CCn3cc([C@H](O)c4ccccc4)nn3)O[C@]3(C(=O)N(Cc4ccc(N5CCC5=O)cc4)c4ccccc43)[C@H]2C)cc1	57.6	/	/
C[C@@H]1CN([C@@H](C)CO)C(=O)c2cccc(NC(=O)CCCCCC(=O)Nc3ccccc3N)c2O[C@H]1CN(C)C	-9.8	-0.4	32.5
COc1ccc(/C=N/n2c(=O)c3c(ncn3/N=C/c3ccc(OC)cc3)n(C)c2=O)cc1	3.1	0.0	10.9
COc1ccc(OC)c(NC(=O)CC2Sc3ccccc3NC2=O)c1 (centres undefined)	-3.8	-1.2	3.3
COC(=O)c1ccc(Cl)c(NC(=O)CN(c2cccc(Cl)c2)S(C)(=O)=O)c1	0.5	2.1	129.2*
CCOC(=O)c1ccc(NC(=O)Cn2cnc3ccccc3c2=O)cc1	/	/	-14.6
CCn1cc(/C=C(\NC(=O)c2ccccc2)C(=O)N2CCCC2)c2ccccc21	-7.1	/	/
O=C(Nc1ccc(F)cc1)C1c2ccccc2Oc2ccccc21	-8.0	/	/
Cc1ccc(C(C)C)c(OCc2ccc(N)cc2)c1	5.3	-0.6	10.8
O=C(NC1CCCCC1)C1CCC(Cn2c(=S)[nH]c3ccccc3c2=O)CC1 (centres undefined)	0.4	/	/
CCOc1cccc2c(C)nc(Nc3nc4c(c(=O)[nH]3)CCCC4)nc12	/	/	121.4*
Cn1nnc2cc(NC(=O)NCCO)ccc21	-18.7	-2.5	16.6
Cc1cc(C)n2nc(SCCC(=O)NCc3c(F)cc(F)cc3F)nc2n1	-0.2	/	/
O=C(NCCN1CCOCC1)c1cnn2c(C(F)F)cc(-c3ccccc3)nc12	67.2	-4.7	1.8
Cc1nc2c(=O)n(-c3cc(C(F)(F)F)ccc3Cl)nc(C)c2s1	-11.4	/	/
CC(C)NC(=O)N(C)C[C@H]1Oc2ccc(NC(=O)Nc3ccc(C(F)(F)F)cc3)cc2CC(=O)N([C@@H](C)CO)C[C@H]1C	17.5	-5.3	113.9*
Cc1ccc(Cn2cc3c(n2)-c2c(oc(C(=O)NCCCN4CCCCCC4)c2C)CC3)cc1	-14.1	/	/
COc1ccc(C#Cc2cnc3c(c2)C(=O)N([C@H](C)CO)C[C@H](C)[C@H](CN(C)S(C)(=O)=O)O3)cc1OC	51.2	/	/
Cc1ccc(NC(=O)CSc2nnc(-c3cccnc3)n2-c2ccc(Br)cc2)cc1F	76.8*	1.8	32.6
C[C@@H]1CN([C@H](C)CO)C(=O)Cc2cc(NS(=O)(=O)c3cccs3)ccc2O[C@H]1CN(C)Cc1ccc(-c2ccccc2)cc1	96.5*	0.6	48.8
C[C@@H]1CN([C@H](C)CO)C(=O)c2cc(NC(=O)Nc3ccc(C(F)(F)F)cc3)ccc2O[C@H]1CN(C)Cc1ccc(Oc2ccccc2)cc1	5.5	/	58.4
Cc1ccc(S(=O)(=O)Nc2ccc3c(c2)CC(=O)N([C@@H](C)CO)C[C@@H](C)[C@@H](CN(C)Cc2ccc(-c4ccccc4)cc2)O3)cc1	5.1	-3.1	123.8*
Cc1ccc(NC(=O)CCc2c(C)nc3c4c(C)cc(C)nc4nn3c2C)cc1	20.8	/	/
C[C@H]1CN([C@@H](C)CO)C(=O)Cc2cc(NC(=O)Nc3ccc(F)cc3)ccc2O[C@@H]1CN(C)Cc1ccc(Cl)c(Cl)c1	52.2	-0.7	96.5*
SMILES	ROS inducer	PD-1 reversal	NOMO-1 viab
C[C@H]1CN([C@@H](C)CO)C(=O)Cc2cc(NC(=O)Nc3ccc(C(F)(F)F)cc3)ccc2O[C@H]1CN(C)S(=O)(=O)c1ccccc1	32.6	-2.3	102.0*
Cc1ccc(-c2cc(C(F)(F)F)n3nc(C(=O)NCc4ccco4)cc3n2)cc1	38.7	-0.5	10.6
O=C(Cn1c(-c2cccs2)cc2ccccc21)NC1CCCCC1	115.1*	/	/
CC1C/C(=C/c2cccn2C)C(=O)/C(=C/c2cccn2C)C1 (centres undefined)	260.8*	/	/
CCN(CC)C(=S)NC1CCCCC1	0.8	/	/
Cn1c(=S)[nH]c2sc3c(c2c1=O)CCC(C(C)(C)C)C3 (centres undefined)	1.8	-5.0	123.2*
O=C(Nc1ccc2c(c1)S(=O)(=O)c1cc(NC(=O)C3CCCCC3)ccc1-2)C1CCCCC1	17.7	/	/
C=CCn1c(SCC(=O)O)nnc1-c1sc2ccccc2c1Cl	-8.6	/	/
C[C@H]1CN([C@@H](C)CO)C(=O)Cc2cc(NS(=O)(=O)c3ccccc3)ccc2O[C@@H]1CN(C)Cc1ccc(-c2ccccc2)cc1	33.0	0.8	112.5*
C[C@H]1CN([C@@H](C)CO)C(=O)Cc2cc(NC(=O)CCCCCC(=O)Nc3ccccc3N)ccc2O[C@@H]1CN(C)CC1CCCCC1	4.3	0.1	102.0*
C[C@H]1CN([C@@H](C)CO)C(=O)Cc2cc(NC(=O)NC3CCCCC3)ccc2O[C@@H]1CN(C)S(=O)(=O)c1cn(C)cn1	108.8*	1.6	-22.7
COc1cccc(C2CC(C(F)(F)F)n3ncc(C(=O)O)c3N2)c1 (centres undefined)	13.9	-0.3	-4.4
Cc1noc(C)c1S(=O)(=O)N(C)C[C@H]1Oc2ccc(NC(=O)Nc3ccccc3)cc2CC(=O)N([C@@H](C)CO)C[C@@H]1C	44.2	-0.9	29.2
CNC(=O)C(C)n1nc(C)c2sc3ccccc3c2c1=O (centres undefined)	14.6	/	/
CCCCC1CCC(C(=O)Nc2c3c(nn2-c2ccc(F)cc2)CS(=O)(=O)C3)CC1 (centres undefined)	6.9	/	/
CN(C)CCN(C(=O)C1CCCCC1)c1nc2ccc(Br)cc2s1	94.5*	/	/
CC(C)(C)c1ccc(-c2nnc(SCC(=O)Nc3ccccc3)n2-c2ccccc2)cc1	5.2	-1.9	112.6*
CNC[C@@H]1Oc2ccc(NC(=O)NC(C)C)cc2CC(=O)N([C@@H](C)CO)C[C@@H]1C	7.4	/	-4.1
COc1cc2c(cc1NC(=S)NCCc1ccc(OC)c(OC)c1)oc1ccccc12	24.0	-5.0	7.5
CC(C)(C)NC(=O)c1ccc2c3c(onc13)-c1ccccc1C2=O	245.1*	-5.9	113.9*
CCSc1nc(SCC)c2c3c([nH]c2n1)CCCC3	2.1	/	/
O=C(Oc1ccccc1N1CCOCC1)c1cccnc1Sc1ccc(Cl)cc1	-15.6	/	/
Cc1ccc(C(=NCc2ccccc2)NC#N)cc1	-6.9	/	/
COc1ccccc1-c1c(C(F)(F)F)oc2cc(OCC(=O)OC(C)C)ccc2c1=O	/	/	95.7*
C[C@H]1CN([C@@H](C)CO)C(=O)Cc2cc(NC(=O)CCCCCC(=O)Nc3ccccc3N)ccc2O[C@@H]1CN(C)CC1CC1	-4.2	1.6	21.1
SMILES	ROS inducer	PD-1 reversal	NOMO-1 viab
Cc1nnc(SCc2nc(-c3ccccc3)no2)n1-c1ccccc1	-6.0	0.7	-11.2
COc1ccc(S(=O)(=O)N(C)C[C@H]2Oc3ccc(NS(=O)(=O)c4c(C)noc4C)cc3CC(=O)N([C@H](C)CO)C[C@H]2C)cc1	7.9	-1.8	5.9
COc1ccc2cc(C3CC(c4ccc(OC)c(OC)c4)=NN3C(=O)c3ccco3)c(Cl)nc2c1 (centres undefined)	69.2	-1.1	46.4
CC(C(=O)N1CCCCCC1)n1sc2ccccc2c1=O (centres undefined)	0.6	/	/
CCCN1C(=O)/C(=C/C=C2/Oc3ccccc3N2CCC(=O)O)N(CCO)C1=S	-7.1	/	/
O=C(CN1C(=O)C2C3C=CC(C3)C2C1=O)OCCCc1ccccc1 (centres undefined)	-4.7	/	/
